Screens from PubChem.
Sampled rows, rich in hits. Any-hit rate of the full collection: about 1.1%.
Anesthetic bind: qHTS Assay for Identification of Novel General Anesthetics. Ferritin light chain (Equus caballus), P02791. apoferritin/1-aminoanthracene competitive binding, fluorescence. Potency, µM (top dose mostly 77.5 µM), most hits filed as inhibitors. 350,000 tested, 0.074% active. AID 485281, 2010; further: nearly all actives have a fitted effect of over 20% in size
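10 uM apoferritin + 50% sat. 1-AMA, PBS; cpd 10 min RT; Ex380/Em535 endpoint; normalized to free probe vs complex; 4-param Hill fit; propofol titration as pos. ctrl.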
BCR signal inh: qHTS Assay to Find Inhibitors of Chronic Active B-Cell Receptor Signaling; ABC-DLBCL IkBa-CBG/CBR reporter, luminescence ratio, 4 h; Potency, µM (series often up to 46.1 µM), actives largely listed as inhibitors; 340,000 tested, 0.05% active; active means well fitted inhibition curve with a large enough effect in the signal ratio, with a control signal flat, not every such curve was filed as active; inconclusive means small, poorly fitted or top-dose-only effect, or effect the other way, or a change in a side signal; the % refers to the signal ratio
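Concentration-response series (up to 46 uM) were applied to TMD8 dual-reporter cells for 4 h at 37C with doxycycline. Green/red ratio, after filter-overlap correction, defined %Activity; red signal alone was normalised to basal cells and zero luminescence.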
GRP78 ERSR act: qHTS for Inducers of the Endoplasmic Reticulum Stress Response (ERSR) in Human Glioma: qHTS | U87-MG GRP78 promoter luciferase reporter, 16 h | 420,000 tested, 0.02% active | AID 602332, 2012 | Potency, µM, hits mostly activators; further: series mostly up to about 76 µM; nearly all actives have a fitted effect of over 35% in size
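Stably transfected U87-MG human glioma cells carrying a GRP78-based luminescent sensor were seeded at 1000 cells/well, pin-dosed with compounds and incubated 16 h. Luciferase reagent was then added, and end-point luminescence was read after 10 min at room temperature.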
12-LOX inh: Primary qHTS assay for inhibitors of human arachidonate 12S-lipoxygenase (ALOX12): Round 2 | Polyunsaturated fatty acid lipoxygenase ALOX12 (Homo sapiens), P18054 | purified 12hLO, xylenol orange hydroperoxide absorbance | 580,000 tested, 1.1% active | Potency, µM (highest dose often 108 µM), most hits filed as inhibitors
Target sequence (P18054 whole entry, looked up): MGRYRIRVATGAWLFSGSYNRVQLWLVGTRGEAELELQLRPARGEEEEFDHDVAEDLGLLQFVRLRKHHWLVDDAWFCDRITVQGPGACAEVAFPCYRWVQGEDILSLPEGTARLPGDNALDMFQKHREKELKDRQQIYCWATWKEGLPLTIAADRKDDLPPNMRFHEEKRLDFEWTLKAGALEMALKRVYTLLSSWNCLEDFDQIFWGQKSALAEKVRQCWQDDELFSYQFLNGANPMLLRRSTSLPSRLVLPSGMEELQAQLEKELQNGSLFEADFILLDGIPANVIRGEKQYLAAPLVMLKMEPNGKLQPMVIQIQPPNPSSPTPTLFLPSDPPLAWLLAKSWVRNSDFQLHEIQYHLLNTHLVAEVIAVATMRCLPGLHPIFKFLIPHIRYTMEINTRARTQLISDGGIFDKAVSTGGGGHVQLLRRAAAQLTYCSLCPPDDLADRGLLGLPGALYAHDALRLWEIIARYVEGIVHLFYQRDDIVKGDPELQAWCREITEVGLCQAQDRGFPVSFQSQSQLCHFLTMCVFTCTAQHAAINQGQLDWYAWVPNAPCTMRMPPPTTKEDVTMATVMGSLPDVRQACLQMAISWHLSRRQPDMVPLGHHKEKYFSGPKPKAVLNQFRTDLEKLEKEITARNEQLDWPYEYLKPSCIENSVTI
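Purified human 12hLO at 150 nM in 25 mM Hepes, 0.01% Triton X-100, pH 7.0, preincubated 15 min at room temperature with compound. Reaction started with 40 uM arachidonic acid, 30 min at room temperature. Hydroperoxide measured by Fe-xylenol orange, 573/405 nm absorbance ratio.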
Numbers stand for hits; n = inactive; u = inconclusive; x = no result shown; ! = not active in a repeat. Unless noted, the call rests on the fitted dose curve; in most records, active means well fitted curve in the direction sought with a large enough effect; inconclusive means small, poorly fitted or top-dose-only effect, or another doubt; inactive means no such curve, though single readings can be large; an effect the other way counts as inactive or inconclusive.

SMILES	Anesthetic bind	BCR signal inh	GRP78 ERSR act	12-LOX inh
NC(=S)N/N=C/c1ccccc1OC(=O)/C=C/c1ccccc1	n	u	n	5.6µM
CN(C)c1ccc(C2CC(c3cccc(NS(C)(=O)=O)c3)=NN2C(=O)c2ccccc2)cc1 (configuration not stated)	n	n	n	28µM
Nc1ncnc2c1ncn2C=C=CCO	x	x	x	n
O=C(/C(=N/N=C/c1ccc(O)c(O)c1O)c1ccccc1)c1ccccc1	u	n	n	14µM
O/N=C/c1ccc(OCc2ccccc2)cc1	x	x	x	n
Cc1ccc(C2=Nc3ccc(Cl)cc3OC2)cc1	x	x	x	21.7µM
Fc1ccc(C(Nc2ccccn2)c2c[nH]c3ccccc23)cc1 (configuration not stated)	n	u	n	6.3µM
c1ccc(OCC2CN(Cc3ccncc3)CC23CN(c2ccccc2)C3)cc1 (configuration not stated)	x	x	x	n
O=C(O)CN1C(=O)/C(=C\c2cccc(OCc3ccccc3F)c2)SC1=S	n	n	n	40µM
OC(c1cc(-c2cccc(Cl)c2)nc2ccccc12)C1CCCCN1 (configuration not stated)	x	x	n	35.5µM
CS(=O)(=O)Nc1ccc(Cc2ccc(NS(C)(=O)=O)cc2)cc1	n	n	n	u
CC(=O)OC1=CSc2cccc3cccc1c23	x	x	x	40µM
COc1ccc2c(c1)c(C(C(=O)O)N1CCN(Cc3ccccc3)CC1)cn2CC(=O)O (configuration not stated)	x	x	x	n
Cc1cncc2cccc(S(=O)(=O)N3CCCN(C(=O)CN)C[C@@H]3C)c12	x	x	x	4.3µM
CSCCCNC(=S)NCC(C)(C)N1CCOCC1	x	x	x	n
CC(=O)C1=C(C)N(Cc2ccc(F)cc2)C(=S)NC1c1cccc(Br)c1 (configuration not stated)	x	x	x	40µM
CC1CN(Cc2c(O)ccc3c(=O)c(-c4ccccc4)coc23)CC(C)O1 (configuration not stated)	n	n	n	n
CCCCCNC(=O)C(c1ccc(C(F)(F)F)cc1)n1c(=O)c(-c2ccco2)nc2ccccc21 (configuration not stated)	x	x	x	44.7µM
NC(=O)c1cc(-c2csc(NCCc3ccccc3)n2)ccc1O	n	n	n	32µM
COc1cccc(C(=O)N2CCC3(CC2)NC(=O)N(c2cccc(F)c2)N3)c1OC	x	x	x	3.2µM
C=CCSC1=N/C(=C\C=C\c2ccccc2)C(=O)S1	x	x	x	14µM
Cc1ccc(S(=O)(=O)n2nc(-c3ccc(Cl)cc3)nc2NCc2ccco2)cc1	n	n	n	13µM
CC1(C)[C@H](Cc2cc(-c3ccc(F)cc3)on2)C[C@@H]1NC1CCOCC1	x	x	x	n
CCNC(=S)N/N=C(\C)c1ccc2ccccc2c1OC(F)F	n	u	n	40µM
COc1ccccc1CNC(=O)CCC[C@H]1NC[C@@H]2C[C@H]1CN(Cc1ccccc1)C2	x	x	x	10µM
SMILES	Anesthetic bind	BCR signal inh	GRP78 ERSR act	12-LOX inh
O=C(COC(=O)CCC(=O)c1ccc(F)cc1)NC1CCCCCC1	x	x	x	n
Cc1cccc(C)c1NC(=O)C(c1ccc(-c2ccccc2)cc1)n1c(=O)c(-c2ccco2)nc2ccccc21 (configuration not stated)	x	x	x	13µM
Cc1cccc(OC(=O)c2ccccc2I)c1C	x	x	x	n
CC(C)(C)c1ccccc1NC(=O)c1ccccc1F	x	x	x	n
N#Cc1ccc(C(=O)NC(=S)N2CCOCC2)cc1	x	n	n	n
CCOc1ccc(NC(=O)CN(C)C(=O)c2cc(-c3ccco3)nc3ccccc23)cc1OCC	x	x	n	u
Cn1c(CCC(=O)Nc2cc(S(C)(=O)=O)ccc2Cl)nc2cc(S(=O)(=O)N3CCOCC3)ccc21	x	n	n	45µM
Clc1ccc(N=c2ssnc2Cl)nc1	n	u	n	u
CCN(C(=O)Cc1nc(-c2cccs2)oc1C)c1ccc(F)cc1	x	x	x	n
CCCc1c(-c2cccc(Br)c2)ncn1Cc1cccc(-c2ccccc2)c1	x	x	x	3.5µM
Clc1ccc(CNC[C@H]2Cn3c(-c4cccc(Cl)c4)cnc3CO2)cc1	x	x	x	n
Clc1ccccc1C(c1nnnn1Cc1ccco1)N1CCN(Cc2ccco2)CC1 (configuration not stated)	n	u	n	45µM
COC(=O)[C@@H]1Cc2c([nH]c3ccccc23)[C@H]2C[C@@H](NCCN(C)C)C[C@@H](c3ccc(F)cc3)N21	x	x	x	n
Cn1cnc2c1c(=O)n(CCCSc1nnc(-c3cccc(Cl)c3)o1)c(=O)n2C	x	x	x	n
CCC(C(=O)NC(C)c1ccccc1)C(=O)NC(C)c1ccccc1 (configuration not stated)	n	n	n	n
O=[N+]([O-])c1ccc2nc(-c3ccc(Cl)cc3)[nH]c2c1	n	u	n	20µM
N#C/C(=C\c1ccc([N+](=O)[O-])o1)C(=O)NC1CCCCC1	x	x	x	15.8µM
Cc1ccc(-c2csc(NC(=O)c3cc4cnn(C(C)C)c4nc3C)n2)cc1	x	x	x	n
C=CCOc1ccc(/C=C(\C(=O)c2ccc(OCC)cc2)c2nc3ccccc3s2)cc1	x	x	x	n
O=C(Nc1nccs1)c1csc(NC2CCCC2)n1	x	x	x	n
COc1ccccc1-c1nc(NCc2cnc(C)cn2)c2ccccc2n1	u	x	n	20µM
O=C1Cc2cc(-c3csc(NC4CC4)n3)ccc2N1	x	x	x	40µM
CC(=O)O	x	x	x	n
CCn1c(C(=O)NCCc2ccco2)cc2cc(S(=O)(=O)N(C)C)ccc21	x	x	x	n
CCCCn1c(N)c(N(C)C(=O)C2Cc3ccccc3C(=O)O2)c(=O)[nH]c1=O (configuration not stated)	x	x	x	n
SMILES	Anesthetic bind	BCR signal inh	GRP78 ERSR act	12-LOX inh
O=C1CCCCCN1Sc1ccccc1	u	u	n	15.8µM
Cc1ccc(NC(=O)Cn2sc3nc(C)cc(C)c3c2=O)c(Cl)c1	n	n	n	2µM
N#CCCN1CCN(CCC#N)c2ccccc21	x	x	n	28.2µM
Brc1ccc(-c2ccc(-c3nnc(-c4ccco4)o3)o2)cc1	x	x	x	14.1µM
O=C1C=C(Nc2ccc(Cl)cc2Cl)CC(c2ccco2)C1 (configuration not stated)	n	13µM	n	u
O=C(O)c1ccc(COc2ccc(Cl)cc2Cl)cc1	x	x	x	n
c1ccc(Cc2nn3c(Cn4nnc5ccccc54)nnc3s2)cc1	u	n	n	56.2µM
FC(F)(F)Sc1ccc(NC(=S)NCc2ccccc2)cc1	n	u	n	40µM
CC1CCc2c(sc(NC(=O)CSc3ncn[nH]3)c2C#N)C1 (configuration not stated)	n	u	n	n
